Source: PubChem
D3 antag: D3 dopamine receptor (human) antagonism | D3R cells, DiscoveRx beta-arrestin luminescence, antagonist mode; stronger effect = lower value | max response, negative = inhibition, % | 360,000 compounds, 2.5% hits; in the data active means max response below about -50%; inconclusive means no clear call, values can overlap the other calls; further: on the % scale 0 is the no-effect control and ±100 the full control effect
Target sequence (P35462 whole entry, looked up): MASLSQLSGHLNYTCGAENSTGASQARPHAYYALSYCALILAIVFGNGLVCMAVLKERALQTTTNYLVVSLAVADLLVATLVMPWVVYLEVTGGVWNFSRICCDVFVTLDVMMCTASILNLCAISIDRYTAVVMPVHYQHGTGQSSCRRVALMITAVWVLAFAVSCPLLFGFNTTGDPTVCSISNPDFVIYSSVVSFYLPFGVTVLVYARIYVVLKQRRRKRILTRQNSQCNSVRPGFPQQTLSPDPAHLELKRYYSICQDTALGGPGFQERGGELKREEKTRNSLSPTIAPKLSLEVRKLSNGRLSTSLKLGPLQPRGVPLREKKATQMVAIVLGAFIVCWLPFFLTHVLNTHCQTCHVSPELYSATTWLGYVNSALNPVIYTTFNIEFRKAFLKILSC
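Cells plated overnight at 1500 cells/well, then exposed to library compounds with dopamine controls for 90 minutes at 37 degrees C. DiscoveRx reagent added for 30–60 minutes at room temperature; luminescence read, quantitative HTS format.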
SW480 rereplic: DNA re-replication induction in SW480 cells; SW480 DNA re-replication, Hoechst DNA content imaging, 48 h; Potency, µM (highest dose often 46.1 µM), inactives show at the top dose re-replication activation, actives largely listed as activators; 340,000 compounds, 1.8% hits; further: potency means the concentration at half of the fitted maximal effect; % of control where 0% means no effect; nearly all actives have a fitted effect of over 55% in size
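First, 250 cells per well were seeded. Next, compound or vehicle (23 nL) was pinned in, plates sat 48 hr at 37 C. Finally Hoechst was added for 40 min before fluorescence scanning.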
D3 ag: D3 dopamine receptor (human) agonism. max activation, %. 410,000 compounds, 0.58% hits. AID 652048. P35462. D3R DiscoveRx beta-arrestin cells, luminescence, 90 min; in the data active means max activation above about 30%; further: 0% is about no effect
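Agonist-mode cell screen: cells plated at 1500/well and incubated overnight at 37 °C, then exposed to library compounds for 90 min at 37 °C. Detection reagent was added for 30–60 min at room temperature, and luminescence was read.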
KB-V1 MDR tox: KB-V1 MDR subline cytotoxicity; Potency, µM (doses to about 46.1 µM), most hits filed as cytotoxic; 400,000 compounds, 3.4% hits; AID 1347076; KB-V1 MDR cells viability, CellTiter-Glo, 72 h; further: potency means the concentration at half of the fitted maximal effect; on the % scale 0 is the no-effect control and ±100 the full control effect; nearly all actives have a fitted effect of over 60% in size
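qHTS viability screen in drug-selected KB-V1 MDR cells: 72 h compound treatment at 37 degrees C, ATP luminescence end point.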
MCF10A rereplic: DNA re-replication induction in MCF 10a cells. MCF 10A DNA re-replication, Hoechst nuclear intensity, 48 h. Potency, µM (series often up to 46.1 µM), for the others: top-dose activity, positive = re-replication, actives largely listed as activators. 350,000 compounds, 2.9% hits. AID 624296; further: potency means the concentration at half of the fitted maximal effect; % of control where 0% means no effect; nearly all actives have a fitted effect of over 50% in size
KB-3-1 cytotox: kills parental KB-3-1 adenocarcinoma cells; Potency, µM (series often up to 46.1 µM), actives largely listed as cytotoxic; 400,000 compounds, 1.4% hits; AID 1347075; KB-3-1 viability, CellTiter-Glo ATP luminescence, 72 h; further: potency means the concentration at half of the fitted maximal effect; on the % scale 0 is the no-effect control and ±100 the full control effect; nearly all actives have a fitted effect of over 60% in size
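Cytotoxicity measured as CellTiter-Glo luminescence after 72 h at 37 C. Compound titrations were pinned onto drug-naive KB-3-1 parental adenocarcinoma cells grown in DMEM with 10% FBS, and normalized data fitted to concentration-response curves.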
The depositor's hits bear a star; i = inactive; ? = inconclusive; / = no result given; [ ] = dose if it differs, or a comment. This is a sample that favours compounds with a hit; in the whole collection about 8.9% have one here. Unless noted, the call rests on the fitted dose curve; in most records, active means well fitted curve in the direction sought with a large enough effect; inconclusive means small, poorly fitted or top-dose-only effect, or another doubt; inactive means no such curve, though single readings can be large; an effect the other way counts as inactive or inconclusive.

SMILES | D3 antag | SW480 rereplic | D3 ag | KB-V1 MDR tox | MCF10A rereplic | KB-3-1 cytotox
CCOCCCNC(=O)c1cn(C)c2ccc(S(=O)(=O)N3CCCCC3)cc2c1=O | 4 | -33% | 3 | i | 0% | ?
COc1cc2nc(CC(C)C)n(NC(=O)c3ccccc3Br)c(=O)c2cc1OC | 4 | 0% | 8 | i | 6.5µM* | i
O=C(NC1CCCC1)C(c1ccc(Cl)cc1)N1CCN(C2CCCCC2)CC1 (stereo unspecified) | -6 | -2% | -17 | i | 5% | i
C=CCNC(=O)C1CC1(c1ccc(C)cc1)c1ccc(C)cc1 (stereo unspecified) | -12 | 1% | 0 | ? | ? | i
COc1ccc2c(c1)CCc1c(C(=O)Nc3cc(OC)c(Cl)cc3OC)noc1-2 | / | / | 0 | i | / | i
Cc1sc2ncnc(NCC3(N4CCOCC4)CCCCC3)c2c1C | 30 | -3% | 10 | ? | 9% | i
COc1ccc(NC(=O)c2cc(-c3cccnc3)nc3c(C)c(C)ccc23)c(OC)c1 | 22 | -4% | 48* | i | 16% | i
COC(=O)/C(=C\c1c(OC)cc(OC)cc1OC)C(=O)c1ccc2c(c1)OCO2 | -93* | 0% | 13 | i | ? | ?
O=C1NC[C@H](CCCCN2C[C@H](Cc3ccc(O)cc3)N(CC3CCCCC3)C(=O)C2=O)N(CCC2CCCCC2)C1=O | 12 | / | 3 | ? | / | i
CCOC(=O)C(C)NC(=O)CCc1nnc2ccc(N3CCC(C)CC3)nn12 (stereo unspecified) | 19 | -11% | -2 | i | 26µM* | i
COc1ccc(C)c2sc(N(Cc3cccnc3)C(=O)CCc3ccccc3)nc12 | / | / | 7 | i | / | i
C(=Nc1ccc(/C=C/c2ccnc3ccccc23)cc1)c1ccc2c(c1)OCO2 | / | / | / | i | / | i
CC(C)c1nnc(NC(=O)CCC(=O)N2CCN(Cc3ccccc3)CC2)s1 | 8 | 1% | -1 | i | -4% | i
Cc1cc(N2CCN(Cc3nc(-c4ccc(Cl)cc4)oc3C)CC2)cc(C)n1 | -5 | ? | -8 | ? | ? | ?
CN(C(=O)c1ccco1)c1nc(CC(=O)Nc2ccccc2)cs1 | ? | -4% | -3 | i | 30% | i
CCCCN(C)C(=O)CSc1nc2ccccc2nc1Cc1ccc(C)cc1 | / | / | -21 | i | / | ?
O=C1CCCN2N=C(SCC(=O)Nc3ccc([N+](=O)[O-])cc3)SC2=N1 | -9 | 2.9µM* | -16 | i | 5.2µM* | i
CCOC(=O)c1c(NC(=O)c2cc(=O)c3c(C)cc(C)cc3o2)sc2c1CCC2 | / | / | 4 | ? | / | i
CNS(=O)(=O)c1cn(CC(=O)N2CCN(c3ccccc3F)CC2)cc1S(=O)(=O)NC | / | / | 3 | i | / | i
Cc1nc2ccc(-c3nc4ccccc4o3)cc2[nH]1 | 17 | -11% | -4 | ? | 6% | i
CCOc1ccccc1-c1cc(C(=O)N/N=C/c2ccc3c(c2)OCO3)c2ccccc2n1 | 1 | 5% | -8 | i | 15% | ?
CC(=O)c1ccc(N2CCN(S(=O)(=O)c3csc(C(N)=O)c3)CC2)cc1 | 8 | 0% | 5 | ? | 1% | i
COc1ccc(NC(=O)c2cccc(S(=O)(=O)N(C)c3ccccc3)c2)cn1 | -15 | -1% | 0 | 3.3µM* | 16% | ?
Cc1ccccc1OCC(=O)Nc1ccccc1N1CCCCC1 | 15 | ? | 5 | 15µM* | ? | ?
CCN(c1ccccc1)S(=O)(=O)c1ccc(Cl)c(NC(=O)CNCc2ccccc2OC)c1 | -66* | ? | -34 | / | 16µM* | /
SMILES | D3 antag | SW480 rereplic | D3 ag | KB-V1 MDR tox | MCF10A rereplic | KB-3-1 cytotox
CC(I)CCC(C)[n+]1cccc(I)c1 (stereo unspecified) | / | / | / | ? | / | i
COc1ccc(C(=O)NC(=S)N2CCN(c3ccccc3O)CC2)cc1 | 41 | 3% | -8 | 21µM* | -5% | i
COCCNC(=O)c1cn(C)c2ccc(S(=O)(=O)N3CCCCC3)cc2c1=O | 19 | -8% | 6 | i | 21% | 23µM*
C=CCN1C(=O)/C(=C\c2ccc(Cl)cc2)N=C1SCC(=O)NC1CCCCC1 | -9 | -8% | -3 | ? | -4% | i
CCOC(=O)Cc1ccc(NC(=O)NCc2cccn2Cc2ccccc2)cc1 | / | / | -8 | i | / | i
CCC(=O)Nc1cc(-c2nc3cc(C)cc(C)c3o2)ccc1C | / | / | -6 | i | / | i
O=C(NC1CCCCC1)c1ccccc1NC(=O)C1CC1 | -3 | 0% | -7 | 16µM* | 20% | i
COc1ccc(N2CC(C(=O)N/N=C/c3cc([N+](=O)[O-])ccc3O)CC2=O)cc1 (stereo unspecified) | -52* | ? | -2 | i | ? | ?
CCO[C@H]1OC(C(=O)NCc2ccccc2)=C[C@@H](c2ccc(Br)cc2)[C@@H]1CCCO | -1 | -32% | 1 | ? | -42% | i
Oc1ccc(N2CCN(CC(O)c3ccccc3)CC2)cc1 (stereo unspecified) | 2 | ? | -2 | i | 14% | i
CCOc1ccc(S(=O)(=O)NCc2ccncc2)cc1 | 34 | 0% | 9 | 0.65µM* | 7% | 0.82µM*
CC(C)=C[C@H]1C[C@H](C)[C@H]2CC[C@H](C)c3c(O[C@@H]4OC[C@@H](O)[C@H](O)C4O)c(O)c(C)c1c32 (stereo partly specified) | 1 | -92%[9.22 µM] | 4 | i | 21µM* | i
O=C(Oc1ccc(Cl)c2cccnc12)c1cccnc1 | -70* | ? | -7 | i | ? | i
COc1ccc(-c2noc(N3CCC(C(=O)Nc4ccc(C)c(F)c4)CC3)n2)cc1OC | / | / | 5 | i | / | i
COc1cccc(CNC(=O)c2sc3ncccc3c2-n2c(C)ccc2C)c1OC | / | / | -7 | i | / | i
O=C(COc1ccc(Cc2ccccc2)cc1)c1ccc(F)cc1 | 26 | / | 3 | i | ? | i
CCOC(=O)c1c(-c2ccc(F)cc2)csc1NC(=O)CCN1CCOCC1 | 7 | 1% | 7 | 15µM* | 14% | i
CN(C)c1ccc(CNC(=O)c2ccc3nc(CCc4ccccc4)oc3c2)cc1 | / | / | 48* | / | / | /
CCCS(=O)(=O)Nc1cc(-c2cn3ccc(C)cc3n2)ccc1C | / | / | 8 | / | / | /
Fc1ccc(CN2CCCCCCC2)cc1F | -65* | -5% | 2 | i | -3% | i
Cc1c(C)c2ccc(OCC(=O)N3CC[C@@]4(O)CCCC[C@H]4C3)cc2oc1=O | 11 | -20% | 33* | i | 1% | i
